Over roughly 140,000 sequences, “enrichment ratio after two sorts for PhoP signalling” has its median near 0; the highest 2% begin near 11. This is one part of a sample in which the highest values are shown more often than they occur. A value given as a limit tells only on which side of the number the result lay.

Sequences and labels used below:
B1: PhoQ; a variant is named by its letters at X, in order, P23837 (parent)
chain: MKKLLRLFFPLSLRVRFLLATAAVVLVLSLAYGMVALIGYSVSFDKTTFRLLRGESNLFYTLAKWENNKLHVELPENIDKQSPTMTLIYDENGQLLWAQRDVPWLMKMIQPDWLKSNGFHEIEADVNDTSLLLSGDHSIQQQLQEVREDDDDAEMTHSVAVNVYPATSRMPKLTIVVVDTIPVELKSSYMVWSWFIYVLSANLLLVIPLLWVAAWWSLRPIEALAKEVRELEEHNRELLNPATTRELTSLVRNLNRLLKSERERYDKYRTTLTDLTHSLKTPLXXLQXXLRSLRSEKMSVSDAEPVMLEQISRISQQIGYYLHRASMRGGTLLSRELHPVAPLLDNLTSALNKVYQRKGVNISLDISPEISFVGEQNDFVEVMGNVLDNACKYCLEFVEISARQTDEHLYIVVEDDGPGIPLSKREVIFDRGQRVDTLRPGQGVGLAVAREITEQYEGKIVAGESMLGGARMEVIFGRQHSAPKDE

In this assay the parent is B1. In words: enrichment ratio after two sorts for PhoP signalling (ratio (wild type AVST 3.29)); higher = more functional. To be noted: with PhoP (E. coli).
As for SNRC, the enrichment ratio is no more than 0.25.
Regarding GTRN, the enrichment ratio was no more than 0.25.
The result for HRVR reads no more than 0.25.
As to LSWW, the enrichment ratio was no more than 0.25.
As for ACNW, the figure is no more than 0.25; as for QYTV, no more than 0.25; as for PYEY, no more than 0.25.
As for MGMC, the figure is 5.27.
With KDLL, the enrichment ratio was no more than 0.25.
As for QGLL, the figure is 10.4; as for THLL, 14; as for FGLL, 12.6.
The result for SGLL reads 19.8; that for TDLL, 11.8.
The result for YHLL reads no more than 0.25; that for FGNL, no more than 0.25; that for NHLL, no more than 0.25.
Regarding TILL, the enrichment ratio turned out to be 0.421.
The result for FDLL reads no more than 0.25.
Consider IMDM, for which the enrichment ratio was no more than 0.25.
Take IQAN: the enrichment ratio was no more than 0.25.
The result for PYDA reads no more than 0.25.
As for PKEG, the figure is no more than 0.25; as for VQIN, no more than 0.25.
The result for QPDT reads no more than 0.25; that for LCFE, no more than 0.25; that for CCPF, no more than 0.25.
Consider HHCS, for which the enrichment ratio was no more than 0.25.
The result for SMLS reads 6.78; that for CTLL, 0.613; that for MVLL, 7.33.
With QELL, the enrichment ratio is no more than 0.25.
The result for ITLL reads 7.22; that for SMLL, 11.2; that for SELL, 16.3.
Take TTLL: the enrichment ratio was determined as 17.7.
The result for SMLA reads 6.54; that for GLLA, no more than 0.25; that for GLLL, 11.7.
The result for HWCD reads 2.96.
As for RPRI, the figure is no more than 0.25.
VRDD: the enrichment ratio is no more than 0.25.
The result for KIGV reads no more than 0.25; that for THDR, no more than 0.25.
As for AYVL, the figure is no more than 0.25; as for MAPF, no more than 0.25; as for SDCN, 4.78.
As for WMRH, the figure is no more than 0.25; as for DNPC, no more than 0.25.
Turning to AGLL, the enrichment ratio worked out at 14.6.
As for DPLL, the figure is no more than 0.25; as for TNLL, 4.87.
Take KYLL: the enrichment ratio is no more than 0.25.
The result for MCLL reads 8.32; that for GGLL, 12.7; that for GYLL, no more than 0.25.
The result for MNLL reads 12.4; that for RGLL, no more than 0.25; that for SQLL, 12.5.
As for QKGI, the enrichment ratio was no more than 0.25.
VHAG: the enrichment ratio was no more than 0.25.
As for IAYV, the figure is no more than 0.25; as for FDHC, no more than 0.25.
The result for EIDC reads no more than 0.25.
For the variant SSGH, the enrichment ratio was found to be 7.6.
As for QDTV, the figure is no more than 0.25; as for ILKM, no more than 0.25.
The result for KQLL reads no more than 0.25; that for SALL, 18.6.
As to VTLA, the enrichment ratio was found to be 5.19.
Regarding STLL, the enrichment ratio was found to be 16.4.
Consider MGGL, for which the enrichment ratio is 4.99.
The result for SFLL reads 3.56.
The result for VYLL reads no more than 0.25; that for SLLL, 5.02.
The result for MGRL reads no more than 0.25.
Take IILL: the enrichment ratio was determined as 1.2.
As for VTLL, the figure is 17.8; as for MGLL, 14.3; as for PQRH, no more than 0.25.
As for LTHP, the figure is no more than 0.25; as for TKSQ, 2.92; as for HTAI, no more than 0.25.
As for KTTI, the figure is no more than 0.25; as for LGSF, no more than 0.25; as for YVWK, no more than 0.25.
Turning to IDNN, the enrichment ratio was no more than 0.25.
For the variant EQLL, the enrichment ratio is no more than 0.25.
The result for ADLL reads 9.99; that for YYLL, no more than 0.25.
As for ATLL, the figure is 20.5; as for GSLL, 14.1.
The result for IQLL reads 0.329.
For the variant YTLL, the enrichment ratio is 9.09.
As for TPLL, the figure is no more than 0.25; as for TQLL, 18.9.
As for GSRL, the figure is no more than 0.25.
As for FTLL, the figure is 11.6; as for AHLL, 9.28.
VRSK: the enrichment ratio was no more than 0.25.
For the variant LRNP, the enrichment ratio is no more than 0.25.
The result for AMGN reads 1.38; that for QRDR, no more than 0.25.
As for FIYI, the figure is no more than 0.25.
As for ITNW, the figure is no more than 0.25; as for WLSG, no more than 0.25; as for FDMD, no more than 0.25.
On to MVGW, for which the enrichment ratio is no more than 0.25.
As for DRLW, the figure is no more than 0.25; as for GCLL, 18.3; as for LNLL, no more than 0.25.
As for GICL, the figure is 9.48; as for QCLL, 2.35; as for KCLL, no more than 0.25.
As for WILL, the figure is no more than 0.25.
For the variant GILL, the enrichment ratio turned out to be 18.2.
The result for GTLL reads 12.4.
The result for LTLL reads 3.06; that for NILL, 0.938.
As for GNLL, the figure is 15.3; as for NPLL, no more than 0.25.
Take TKDY: the enrichment ratio is no more than 0.25.
The result for KPVK reads no more than 0.25; that for ICMI, no more than 0.25.
Turning to SFHP, the enrichment ratio is no more than 0.25.
The result for YHHD reads no more than 0.25.
As for AQVH, the figure is 7.73; as for GEFP, no more than 0.25; as for VRNY, no more than 0.25.
The result for GNAL reads 7.59; that for YALL, 10.6; that for GAAL, no more than 0.25.
Regarding GIAL, the enrichment ratio turned out to be 13.
As for GALL, the figure is 13.8.
As for SKLT, the figure is 4.23; as for SKLL, 14.
On to HILL, for which the enrichment ratio was no more than 0.25.
As for WKIW, the figure is no more than 0.25.
As for PCAY, the figure is no more than 0.25.
QHAW: the enrichment ratio is no more than 0.25.
For LSTI, the enrichment ratio was no more than 0.25.
The result for GWLL reads no more than 0.25; that for KRIA, no more than 0.25; that for FCYK, no more than 0.25.
For PGQT, the enrichment ratio was no more than 0.25.
On to QFAV, for which the enrichment ratio was no more than 0.25.
The result for FDWQ reads no more than 0.25.
As for SGCY, the figure is 10.6; as for NICR, no more than 0.25.
The result for AIMR reads 16.6; that for ADCV, no more than 0.25.
KKMR: the enrichment ratio was no more than 0.25.
The result for NICK reads 14.4.

Source of the values: a collection of fitness landscapes (doi:10.1126/science.1257360).
